Results: PubChem BioAssay (NCI)
About 79,000 compounds went through this panel and 15% of them were active in at least one assay; those are over-represented in the sample as a whole. A number with no mark means an inactive call. Activity calls are given as the source filed them. Cut-off read from the data, not from the text of the source: active = growth inhibition above about 70%; inactive = the rest.

Columns and labels:
[1] = NCI Yeast Anticancer Drug Screen. Data for the wt1 strain (AID 149);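 note: 0% = growth of vehicle-treated wt1 cultures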; settings: S. cerevisiae wt1 strain (SPY 50644) growth inhibition, hits give high values
Outline: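 Measured: growth of wt1 yeast under compound versus vehicle treatment, reported as inhibition.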

[2] = NCI Yeast Anticancer Drug Screen. Data for the rad50EPP+ strain (AID 151);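 note: 0% = growth of vehicle-treated control cultures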; settings: S. cerevisiae rad50 mutant strain, hits give high values
Outline: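 Strain rad50EPP+; compound exposure; % growth inhibition vs vehicle.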

[3] = NCI Yeast Anticancer Drug Screen. Data for the mgt1 strain (AID 153); settings: S. cerevisiae mgt1 mutant growth inhibition, hits give high values
Outline: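 Read-out: yeast growth inhibition vs vehicle control. Strain mgt1, drawn from a panel altered in DNA damage repair or cell cycle control.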

[4] = NCI Yeast Anticancer Drug Screen. Data for the rad50 strain (AID 155);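 note: 0% = growth of vehicle-only cultures of the same strain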; settings: S. cerevisiae rad50 strain growth inhibition, hits give high values
Outline: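 Growth of the mutant yeast was measured after compound exposure and referenced to vehicle-treated cultures.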

[5] = NCI Yeast Anticancer Drug Screen. Data for the mec2-1 strain (AID 157); settings: S. cerevisiae mec2-1 strain, hits give high values
Outline: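 Cells of the genetically defined mec2-1 yeast strain are incubated with test compound. Inhibition of growth is calculated against vehicle-treated controls.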

[6] = NCI Yeast Anticancer Drug Screen. Data for the rad14 strain (AID 159);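 note: 0% = growth of vehicle-treated control cultures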; settings: S. cerevisiae rad14 strain growth inhibition, hits give high values
Outline: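 Here, inhibition of yeast growth was measured after compound exposure, using a strain with a genetic defect in DNA damage repair and vehicle-treated cultures as the reference.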

[7] = NCI Yeast Anticancer Drug Screen. Data for the sgs1 mgt1 strain (AID 161);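 note: 0% = growth of cultures given vehicle only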; settings: S. cerevisiae sgs1 mgt1 strain, hits give high values
Outline: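 Genetically altered yeast, compound exposure, growth inhibition relative to vehicle.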

[8] = NCI Yeast Anticancer Drug Screen. Data for the CLN2oe strain (AID 163);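 note: 0% = growth of vehicle-only control cultures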; settings: S. cerevisiae CLN2oe strain, hits give high values
Outline: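 Strain altered in cell-cycle control, incubated with compound; growth compared to solvent-treated controls.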

[9] = NCI Yeast Anticancer Drug Screen. Data for the cln2 rad14 strain (AID 165);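 note: 0% = growth equal to vehicle treated cultures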; settings: S. cerevisiae cln2 rad14 strain, hits give high values
Outline: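 The screen exposed genetically defined yeast (cln2 rad14) to test compounds and scored growth inhibition relative to vehicle-treated controls.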

[10] = NCI Yeast Anticancer Drug Screen. Data for the bub3 strain (AID 167); settings: S. cerevisiae bub3 mutant strain, hits give high values
Outline: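 Whole-cell yeast assay. The mutant strain was incubated with compounds, and growth inhibition was determined by comparison with vehicle-treated cells.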

[11] = NCI Yeast Anticancer Drug Screen. Data for the wt2 strain (AID 169);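 note: 0% = growth of vehicle-treated yeast cultures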; settings: S. cerevisiae wt2 strain growth inhibition, hits give high values
Outline: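 Steps: yeast strain treated with compound; growth recorded; inhibition calculated relative to cultures given vehicle alone.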

[12] = NCI Yeast Anticancer Drug Screen. Data for the mlh1 strain (AID 171);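 note: 0% = growth of vehicle-treated control cultures of the same strain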; settings: S. cerevisiae mlh1 strain growth inhibition, hits give high values
Outline: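 Yeast screen: mutant strain plus compound, growth scored against vehicle control wells.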

[13] = NCI Yeast Anticancer Drug Screen. Data for the sgs1 strain (AID 173);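 note: 0% = growth of vehicle-only control cultures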; settings: S. cerevisiae sgs1 mutant, hits give high values
Outline: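 Inhibition of yeast growth served as the measure. The mutant strain was treated with each compound, and growth was normalised to cultures receiving vehicle alone.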

[14] = NCI Yeast Anticancer Drug Screen. Data for the mlh1 rad18 strain (AID 175); settings: S. cerevisiae mlh1 rad18 strain growth inhibition, hits give high values
Outline: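 Compound-treated yeast growth, normalised to vehicle controls. Strain bears defined DNA repair mutations.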

[15] = NCI Yeast Anticancer Drug Screen. Data for the rad18 strain (AID 177); settings: S. cerevisiae rad18 mutant growth inhibition, hits give high values
Outline: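 Inhibition values reflect reduced yeast growth compared with vehicle-treated controls, using a strain engineered with a DNA damage repair defect.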

[16] = at 5.0 µM (retest, dose inferred, filed as 0.5)
[17] = at 50.0 µM (retest, dose inferred, filed as 5.0)

For O=C(CNS(=O)(=O)Cc1ccccc1)NNc1ccccc1, which growth inhibition ([1]; at 1.2 µM) is on record?
Its growth inhibition is -1%.

And the growth inhibition ([1]; at 3.7 µM)?
The growth inhibition was 5%.

What about the growth inhibition ([1]; at 11.0 µM) of the same compound?
Its growth inhibition is 4%.

And the growth inhibition ([1]; at 33.0 µM)?
Its growth inhibition is 23%.

What about the growth inhibition ([1]; at 100.0 µM) of the same compound?
The growth inhibition was 36%.

And the growth inhibition ([2]; at 1.2 µM)?
The growth inhibition was 2%.

And the growth inhibition ([2]; at 3.7 µM)?
Its growth inhibition is 4%.

What about the growth inhibition ([2]; at 11.0 µM) of the same compound?
The growth inhibition was 22%.

What about the growth inhibition ([2]; at 33.0 µM) of the same compound?
Its growth inhibition is 43%.

And the growth inhibition ([2]; at 100.0 µM)?
The growth inhibition was 58%.

What about the growth inhibition ([3]; at 1.2 µM) of the same compound?
The growth inhibition was -1%.

What about the growth inhibition ([3]; at 3.7 µM) of the same compound?
Its growth inhibition is 12%.

What about the growth inhibition ([3]; at 11.0 µM) of the same compound?
Its growth inhibition is 14%.

What about the growth inhibition ([3]; at 33.0 µM) of the same compound?
Its growth inhibition is 16%.

And the growth inhibition ([3]; at 100.0 µM)?
The growth inhibition was 16%.

And the growth inhibition ([4]; at 1.2 µM)?
Its growth inhibition is 2%.

What about the growth inhibition ([4]; at 3.7 µM) of the same compound?
Its growth inhibition is 4%.

And the growth inhibition [4, 16]?
Its growth inhibition is 13%.

What about the growth inhibition ([4]; at 11.0 µM) of the same compound?
The growth inhibition was 9%.

And the growth inhibition ([4]; at 33.0 µM)?
The growth inhibition was 17%.

And the growth inhibition [4, 17]?
The growth inhibition was 64%.

What about the growth inhibition ([4]; at 50.0 µM) of the same compound?
The growth inhibition was 75.8% (active).

And the growth inhibition ([4]; at 100.0 µM)?
Its growth inhibition is 24%.

What about the growth inhibition ([5]; at 1.2 µM) of the same compound?
The growth inhibition was -1%.

What about the growth inhibition ([5]; at 3.7 µM) of the same compound?
The growth inhibition was 0%.

And the growth inhibition [5, 16]?
Its growth inhibition is -3%.

And the growth inhibition ([5]; at 11.0 µM)?
The growth inhibition was 7%.

What about the growth inhibition ([5]; at 33.0 µM) of the same compound?
The growth inhibition was 14%.

And the growth inhibition [5, 17]?
Its growth inhibition is 9%.

And the growth inhibition ([5]; at 50.0 µM)?
Its growth inhibition is 62.5%.

What about the growth inhibition ([5]; at 100.0 µM) of the same compound?
The growth inhibition was 16%.

And the growth inhibition ([6]; at 1.2 µM)?
The growth inhibition was 0%.

And the growth inhibition ([6]; at 3.7 µM)?
The growth inhibition was 3%.

And the growth inhibition ([6]; at 11.0 µM)?
Its growth inhibition is 6%.

What about the growth inhibition ([6]; at 33.0 µM) of the same compound?
Its growth inhibition is 13%.

What about the growth inhibition ([6]; at 100.0 µM) of the same compound?
The growth inhibition was 20%.

And the growth inhibition [7, 16]?
Its growth inhibition is 28%.

And the growth inhibition [7, 17]?
Its growth inhibition is 71% (active).

What about the growth inhibition ([7]; at 50.0 µM) of the same compound?
Its growth inhibition is 63.6%.

And the growth inhibition ([8]; at 1.2 µM)?
The growth inhibition was 5%.

And the growth inhibition ([8]; at 3.7 µM)?
The growth inhibition was 5%.

What about the growth inhibition ([8]; at 11.0 µM) of the same compound?
The growth inhibition was 24%.

And the growth inhibition ([8]; at 33.0 µM)?
Its growth inhibition is 39%.

What about the growth inhibition ([8]; at 100.0 µM) of the same compound?
The growth inhibition was 39%.

And the growth inhibition [9, 16]?
The growth inhibition was 8%.

What about the growth inhibition [9, 17] of the same compound?
The growth inhibition was 33%.

What about the growth inhibition ([9]; at 50.0 µM) of the same compound?
Its growth inhibition is 60%.

And the growth inhibition ([10]; at 1.2 µM)?
The growth inhibition was 1%.

What about the growth inhibition ([10]; at 3.7 µM) of the same compound?
Its growth inhibition is 0%.

And the growth inhibition [10, 16]?
The growth inhibition was 5%.

What about the growth inhibition ([10]; at 11.0 µM) of the same compound?
The growth inhibition was 2%.

What about the growth inhibition ([10]; at 33.0 µM) of the same compound?
Its growth inhibition is 8%.

And the growth inhibition [10, 17]?
Its growth inhibition is 29%.

And the growth inhibition ([10]; at 50.0 µM)?
Its growth inhibition is 69.3%.

And the growth inhibition ([10]; at 100.0 µM)?
The growth inhibition was 10%.

What about the growth inhibition ([11]; at 1.2 µM) of the same compound?
The growth inhibition was 1%.

And the growth inhibition ([11]; at 3.7 µM)?
Its growth inhibition is 2%.

And the growth inhibition ([11]; at 11.0 µM)?
The growth inhibition was 11%.

What about the growth inhibition ([11]; at 33.0 µM) of the same compound?
Its growth inhibition is 30%.

And the growth inhibition ([11]; at 100.0 µM)?
Its growth inhibition is 38%.

And the growth inhibition ([12]; at 1.2 µM)?
The growth inhibition was -4%.

And the growth inhibition ([12]; at 3.7 µM)?
Its growth inhibition is 0%.

What about the growth inhibition ([12]; at 11.0 µM) of the same compound?
Its growth inhibition is 5%.

And the growth inhibition ([12]; at 33.0 µM)?
The growth inhibition was 16%.

And the growth inhibition ([12]; at 100.0 µM)?
Its growth inhibition is 24%.

What about the growth inhibition ([13]; at 1.2 µM) of the same compound?
Its growth inhibition is -1%.

What about the growth inhibition ([13]; at 3.7 µM) of the same compound?
The growth inhibition was -1%.

And the growth inhibition ([13]; at 11.0 µM)?
Its growth inhibition is 8%.

And the growth inhibition ([13]; at 33.0 µM)?
Its growth inhibition is 36%.

And the growth inhibition ([13]; at 100.0 µM)?
Its growth inhibition is 54%.

And the growth inhibition [14, 16]?
Its growth inhibition is 71% (active).

And the growth inhibition [14, 17]?
The growth inhibition was 90% (active).

And the growth inhibition ([14]; at 50.0 µM)?
Its growth inhibition is 40.1%.

What about the growth inhibition ([15]; at 1.2 µM) of the same compound?
The growth inhibition was 4%.

What about the growth inhibition ([15]; at 3.7 µM) of the same compound?
Its growth inhibition is 5%.

And the growth inhibition ([15]; at 11.0 µM)?
Its growth inhibition is 23%.

And the growth inhibition ([15]; at 33.0 µM)?
Its growth inhibition is 63%.

What about the growth inhibition ([15]; at 100.0 µM) of the same compound?
The growth inhibition was 83% (active).
